{"source": "paper PMC7862700", "about": "“An all-to-all approach to the identification of sequence-specific readers for epigenetic DNA modifications on cytosine”", "test_in_all_cases": "DAPPL (digital affinity profiling via proximity ligation, sequencing); 10 mM Tris-HCl pH 7.5, 50 mM NaCl, 1 mM DTT, 4% glycerol, room temperature, 30 min; GST-TFs on glutathione beads, 16-mer random dsDNA library, 0.1% formaldehyde crosslink after washing; high values mean tight binding", "details_in_all_cases": "protein: recombinant; tags: N-terminal GST; dsDNA, one strand shown", "key": {"FLI1": {"target": "T1, FLI1 (Homo sapiens, UniProt Q01543 1-452)", "T1 sequence": "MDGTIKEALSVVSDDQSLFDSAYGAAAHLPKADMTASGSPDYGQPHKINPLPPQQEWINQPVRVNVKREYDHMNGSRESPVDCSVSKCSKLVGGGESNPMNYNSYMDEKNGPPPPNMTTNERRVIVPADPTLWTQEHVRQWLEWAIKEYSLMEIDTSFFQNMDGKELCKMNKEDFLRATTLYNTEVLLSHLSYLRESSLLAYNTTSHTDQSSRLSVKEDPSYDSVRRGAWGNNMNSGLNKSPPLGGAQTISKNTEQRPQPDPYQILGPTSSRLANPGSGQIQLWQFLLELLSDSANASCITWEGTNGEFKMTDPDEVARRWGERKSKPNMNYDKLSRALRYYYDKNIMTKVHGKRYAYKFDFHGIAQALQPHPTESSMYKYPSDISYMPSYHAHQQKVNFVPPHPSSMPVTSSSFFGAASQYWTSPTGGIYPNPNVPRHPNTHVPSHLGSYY", "summary_of_the_method": "(§1)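 Binding signal is given per hexamer as its read frequency for a factor divided by its frequency in the tag-only sample. GST-fused human transcription factors were expressed in yeast, captured on glutathione beads, barcoded with DNA and pooled with that sample, then incubated with 200 nmole of a 16-mer random double-stranded DNA library in Tris/NaCl/DTT/glycerol buffer for 30 min at room temperature. The pools were then washed, crosslinked, proximity-ligated, amplified by PCR and sequenced on an Illumina NextSeq500.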"}, "GABPA": {"target": "T2, GABPA (Homo sapiens, UniProt Q06546 1-454)", "T2 sequence": "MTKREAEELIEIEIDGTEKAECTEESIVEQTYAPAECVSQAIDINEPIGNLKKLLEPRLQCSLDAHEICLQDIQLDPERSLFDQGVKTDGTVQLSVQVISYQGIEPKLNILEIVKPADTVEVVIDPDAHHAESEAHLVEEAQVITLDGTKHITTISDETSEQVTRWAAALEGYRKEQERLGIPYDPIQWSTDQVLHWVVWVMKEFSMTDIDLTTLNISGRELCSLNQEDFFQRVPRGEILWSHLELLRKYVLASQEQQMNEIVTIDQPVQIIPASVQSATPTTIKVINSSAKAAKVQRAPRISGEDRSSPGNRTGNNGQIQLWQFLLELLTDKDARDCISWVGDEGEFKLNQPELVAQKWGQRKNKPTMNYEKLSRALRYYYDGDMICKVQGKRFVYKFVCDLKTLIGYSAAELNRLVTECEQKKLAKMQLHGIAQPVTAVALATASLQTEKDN", "summary_of_the_method": "as §1"}, "ERG": {"target": "T3, ERG (Homo sapiens, UniProt P11308 1-479)", "T3 sequence": "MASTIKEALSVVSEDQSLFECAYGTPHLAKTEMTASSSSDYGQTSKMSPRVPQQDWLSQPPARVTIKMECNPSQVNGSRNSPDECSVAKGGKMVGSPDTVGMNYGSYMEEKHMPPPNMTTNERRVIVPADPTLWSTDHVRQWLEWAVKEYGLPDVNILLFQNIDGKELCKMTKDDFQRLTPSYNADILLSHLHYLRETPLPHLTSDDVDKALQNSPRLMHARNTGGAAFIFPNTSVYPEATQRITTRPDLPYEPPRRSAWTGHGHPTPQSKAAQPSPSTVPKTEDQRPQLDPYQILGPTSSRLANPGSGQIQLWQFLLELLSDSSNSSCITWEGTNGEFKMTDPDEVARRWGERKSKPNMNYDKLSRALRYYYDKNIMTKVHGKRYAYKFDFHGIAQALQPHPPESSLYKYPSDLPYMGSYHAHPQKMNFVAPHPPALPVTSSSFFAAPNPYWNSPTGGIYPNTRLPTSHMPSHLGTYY", "summary_of_the_method": "as §1"}, "SPIB": {"target": "SPIB (Homo sapiens, UniProt Q01892 1-262)", "sequence (Q01892 whole entry)": "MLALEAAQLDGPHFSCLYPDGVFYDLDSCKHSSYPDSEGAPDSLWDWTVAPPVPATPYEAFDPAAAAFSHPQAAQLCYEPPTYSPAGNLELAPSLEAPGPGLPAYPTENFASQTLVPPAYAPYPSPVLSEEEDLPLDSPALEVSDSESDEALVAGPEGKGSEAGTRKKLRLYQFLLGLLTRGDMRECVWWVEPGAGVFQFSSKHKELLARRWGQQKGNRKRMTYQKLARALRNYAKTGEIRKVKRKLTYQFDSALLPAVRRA", "summary_of_the_method": "as §1"}, "FEV": {"target": "T4, FEV (Homo sapiens, UniProt Q99581 1-238)", "T4 sequence": "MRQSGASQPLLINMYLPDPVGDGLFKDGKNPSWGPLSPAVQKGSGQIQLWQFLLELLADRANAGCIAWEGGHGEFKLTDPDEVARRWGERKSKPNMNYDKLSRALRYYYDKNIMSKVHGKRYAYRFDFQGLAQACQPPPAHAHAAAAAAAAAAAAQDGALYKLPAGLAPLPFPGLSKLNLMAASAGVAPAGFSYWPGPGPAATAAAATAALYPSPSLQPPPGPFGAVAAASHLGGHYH", "summary_of_the_method": "as §1"}, "ETV5": {"target": "ETV5 (Homo sapiens, UniProt P41161 1-510)", "sequence (P41161 whole entry)": "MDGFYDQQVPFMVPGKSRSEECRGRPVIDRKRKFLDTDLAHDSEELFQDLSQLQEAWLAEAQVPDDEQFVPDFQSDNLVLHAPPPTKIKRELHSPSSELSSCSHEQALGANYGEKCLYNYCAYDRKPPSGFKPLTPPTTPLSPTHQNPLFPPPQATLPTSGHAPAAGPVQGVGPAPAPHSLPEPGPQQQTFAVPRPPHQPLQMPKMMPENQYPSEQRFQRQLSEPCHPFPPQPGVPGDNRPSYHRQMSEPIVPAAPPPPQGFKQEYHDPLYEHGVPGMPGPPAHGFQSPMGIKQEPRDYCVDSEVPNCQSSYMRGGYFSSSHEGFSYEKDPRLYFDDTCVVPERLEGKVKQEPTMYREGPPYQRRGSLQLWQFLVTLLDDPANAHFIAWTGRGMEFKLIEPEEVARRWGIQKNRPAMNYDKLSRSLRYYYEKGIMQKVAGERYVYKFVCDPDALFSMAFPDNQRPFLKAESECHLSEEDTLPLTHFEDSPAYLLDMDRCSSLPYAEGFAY", "summary_of_the_method": "as §1"}, "SPIC": {"target": "T5, SPIC (Homo sapiens, UniProt Q8N5J4 1-248)", "T5 sequence": "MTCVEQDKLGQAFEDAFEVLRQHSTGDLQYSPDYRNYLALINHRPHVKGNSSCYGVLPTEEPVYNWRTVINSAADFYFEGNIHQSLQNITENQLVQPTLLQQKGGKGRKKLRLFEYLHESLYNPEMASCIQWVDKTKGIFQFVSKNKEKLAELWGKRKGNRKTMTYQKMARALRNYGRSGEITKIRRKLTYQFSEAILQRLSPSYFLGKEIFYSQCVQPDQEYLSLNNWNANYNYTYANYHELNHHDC", "summary_of_the_method": "as §1"}, "ELF4": {"target": "ELF4 (Homo sapiens, UniProt Q99607 1-663)", "sequence (Q99607 whole entry)": "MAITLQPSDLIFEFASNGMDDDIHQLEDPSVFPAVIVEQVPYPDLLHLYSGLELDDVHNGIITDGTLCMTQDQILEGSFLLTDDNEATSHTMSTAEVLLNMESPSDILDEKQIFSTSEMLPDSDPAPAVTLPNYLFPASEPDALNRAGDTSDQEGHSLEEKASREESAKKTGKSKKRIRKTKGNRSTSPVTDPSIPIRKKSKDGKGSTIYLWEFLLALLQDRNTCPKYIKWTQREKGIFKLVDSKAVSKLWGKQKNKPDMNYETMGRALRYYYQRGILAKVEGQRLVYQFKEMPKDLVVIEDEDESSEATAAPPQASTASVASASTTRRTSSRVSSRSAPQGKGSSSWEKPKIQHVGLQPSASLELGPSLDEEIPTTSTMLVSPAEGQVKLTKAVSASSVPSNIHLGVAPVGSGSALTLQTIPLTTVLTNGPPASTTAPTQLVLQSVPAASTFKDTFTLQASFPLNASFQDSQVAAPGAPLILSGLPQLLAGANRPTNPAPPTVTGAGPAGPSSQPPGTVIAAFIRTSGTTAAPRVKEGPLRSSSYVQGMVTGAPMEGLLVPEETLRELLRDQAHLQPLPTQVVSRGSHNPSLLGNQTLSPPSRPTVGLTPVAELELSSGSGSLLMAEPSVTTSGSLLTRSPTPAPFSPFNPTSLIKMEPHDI", "summary_of_the_method": "as §1"}, "ETV3": {"target": "T6, ETV3 (Homo sapiens, UniProt P41162-2 1-143)", "T6 sequence": "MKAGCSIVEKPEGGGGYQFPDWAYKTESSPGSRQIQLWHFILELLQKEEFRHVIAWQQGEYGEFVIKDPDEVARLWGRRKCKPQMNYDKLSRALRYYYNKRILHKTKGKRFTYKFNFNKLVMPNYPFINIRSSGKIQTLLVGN", "summary_of_the_method": "as §1"}}}
{"sequence": "AGCTGT", "values": [{"measurement": "binding signal", "setting": "FLI1", "result": "1.04 fold enrichment (6-mer frequency, TF over GST control)"}, {"measurement": "binding signal", "setting": "GABPA", "result": "1.05 fold enrichment (6-mer frequency, TF over GST control)"}, {"measurement": "binding signal", "setting": "ERG", "result": "1.01 fold enrichment (6-mer frequency, TF over GST control)"}, {"measurement": "binding signal", "setting": "SPIB", "result": "1.06 fold enrichment (6-mer frequency, TF over GST control)"}, {"measurement": "binding signal", "setting": "FEV", "result": "1.04 fold enrichment (6-mer frequency, TF over GST control)"}, {"measurement": "binding signal", "setting": "ETV5", "result": "1.02 fold enrichment (6-mer frequency, TF over GST control)"}, {"measurement": "binding signal", "setting": "SPIC", "result": "1.15 fold enrichment (6-mer frequency, TF over GST control)"}, {"measurement": "binding signal", "setting": "ELF4", "result": "1.02 fold enrichment (6-mer frequency, TF over GST control)"}, {"measurement": "binding signal", "setting": "ETV3", "result": "1.07 fold enrichment (6-mer frequency, TF over GST control)"}]}
